Reference: PubChem BioAssay AID1159580 (chemical genetic matrix, 2015)
“And” between values parts separate entries of the source, which are not always exact repeats. Equal entries are not always repeated. The whole screen tested about 5,500 compounds, of which about 2,000 (36%) were called active. Roughly 18% stayed inconclusive and do not appear here. No stated cut-off is given here; in the data, active means normalized growth mostly below about 0.91 (no sharp cut-off); inconclusive means no clear call, values can overlap the other calls; inactive means mostly above about 0.92. The list shows a part of the results.

Test: chemical genetic growth profiling, strain panel (AID 1159580);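 further: tested at 20 µM; growth read once vehicle control cultures reached saturation at 30 °C; 1 = growth at the plate median or of vehicle wells; lower values mean less growth of the strain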
Settings: S. cerevisiae deletion strains, growth OD

Measured: normalized growth

CCN(CC)CCOC(=O)C1(C2CCCCC2)CCCCC1
inactive: locus YJR066W, strain TOR1, hits give low values 0.951 | locus YJR075W, strain HOC1, hits give low values 0.952 and 0.974 | locus YKL009W, strain mrt4, hits give low values 0.971 | locus YKL068W, hits give low values 0.992 | locus YKL085W, strain MDH1 (second series), hits give low values 0.963 | locus YKL085W, strain MDH1, hits give low values 0.963 | locus YKL160W, strain elf1, hits give low values 1.01 | locus YKR001C, strain vps1, hits give low values 1 | locus YKR026C, strain gcn3, hits give low values 0.982 | locus YKR091W, strain srl3, hits give low values 0.978 | locus YLL001W, strain dnm1, hits give low values 0.998 | locus YLL026W, hits give low values 0.997 | locus YLL041C, strain sdh2, hits give low values 0.987 | locus YLR027C, strain aat2, hits give low values 0.994 | locus YLR039C, strain RIC1, hits give low values 1.3 | locus YLR058C, strain SHM2, hits give low values 0.985 | locus YLR102C, strain apc9, hits give low values 0.987 | locus YLR113W, strain HOG1, hits give low values 1.05 | locus YLR221C, strain rsa3, hits give low values 0.952 | locus YLR258W, strain gsy2, hits give low values 0.955 | locus YLR262C, strain YPT6 (second series), hits give low values 1.04 | locus YLR262C, strain YPT6, hits give low values 1.25 | locus YLR268W, strain sec22, hits give low values 0.965 | locus YLR320W, strain mms22, hits give low values 0.93 | locus YLR330W, strain CHS5, hits give low values 0.999 | locus YLR342W, strain FKS1 (second series), hits give low values 0.905 | locus YLR342W, strain FKS1, hits give low values 0.983 | locus YLR357W, strain rsc2, hits give low values 0.965 | locus YLR370C, strain arc18, hits give low values 0.979 | locus YLR371W, strain rom2, hits give low values 0.973 | locus YLR384C, strain iki3, hits give low values 0.993 | locus YLR418C, strain cdc73, hits give low values 0.847 | locus YML016C, strain PPZ1, hits give low values 0.997 | locus YML032C, strain rad52, hits give low values 0.966 | locus YML120C, strain ndi1, hits give low values 0.985 | locus YML124C, strain tub3, hits give low values 0.984 | locus YMR058W, strain fet3, hits give low values 0.983 | locus YMR078C, strain ctf18, hits give low values 0.978 | locus YMR125W, strain sto1, hits give low values 0.946 | locus YMR129W, hits give low values 0.972 | locus YMR205C, strain PFK2, hits give low values 0.985 | locus YMR223W, strain ubp8, hits give low values 0.932 | locus YMR231W, strain pep5, hits give low values 0.985 | locus YMR263W, strain SAP30, hits give low values 0.984 and 1 | locus YMR307W, strain GAS1, hits give low values 1.23 and 1.02 | locus YNL067W, strain RPL9B, hits give low values 0.979 | locus YNL071W, strain lat1, hits give low values 0.951 | locus YNL128W, strain TEP1, hits give low values 1.02 | locus YNL153C, strain GIM3, hits give low values 0.966 and 0.991 | locus YNL175C, strain NOP13, hits give low values 1.02 | locus YNL183C, strain NPR1, hits give low values 0.995 | locus YNL197C, strain WHI3, hits give low values 1.06 | locus YNL209W, strain ssb2, hits give low values 0.947 | locus YNL224C, strain SQS1, hits give low values 1.01 | locus YNL233W, strain BNI4, hits give low values 0.962 | locus YNL248C, strain rpa49, hits give low values 0.948 | locus YNL250W, strain rad50, hits give low values 0.979 | locus YNL271C, strain bni1, hits give low values 0.973 | locus YNL298W, strain CLA4, hits give low values 1 | locus YNL307C, strain MCK1, hits give low values 0.968 | locus YNL322C, strain KRE1 (second series), hits give low values 0.979 | locus YNR049C, strain mso1, hits give low values 0.979 | locus YNR052C, strain pop2, hits give low values 0.961 | locus YOL012C, strain htz1 0.807 | locus YOL147C, strain pex11, hits give low values 0.99 | locus YOR001W, strain rrp6, hits give low values 1.01 | locus YOR061W, strain CKA2, hits give low values 1 | locus YOR069W, strain VPS5, hits give low values 0.994 | locus YOR070C, strain gyp1, hits give low values 0.968 | locus YOR080W, strain dia2, hits give low values 0.982 | locus YOR083W, strain WHI5 (second series), hits give low values 1.02 | locus YOR083W, strain WHI5, hits give low values 0.965 | locus YOR106W, strain vam3, hits give low values 1 | locus YOR136W, strain idh2, hits give low values 0.998 | locus YOR144C, strain elg1, hits give low values 0.997 | locus YOR184W, strain ser1, hits give low values 0.992 | locus YOR231W, strain MKK1, hits give low values 1.04 | locus YOR265W, strain rbl2, hits give low values 0.991 | locus YOR270C, strain vph1, hits give low values 0.85 | locus YOR290C, strain snf2, hits give low values 0.939 | locus YOR316C, strain cot1, hits give low values 0.992 | locus YPL051W, strain arl3, hits give low values 0.984 | locus YPL055C, strain LGE1, hits give low values 0.986 | locus YPL078C, strain atp4, hits give low values 1.01 | locus YPL106C, strain sse1, hits give low values 0.939 | locus YPL240C, strain hsp82, hits give low values 0.984 | locus YPL241C, strain CIN2, hits give low values 0.998 | locus YPL256C, strain CLN2, hits give low values 1.05 | locus YPR119W, strain clb2, hits give low values 0.99 | locus YPR141C, strain kar3, hits give low values 0.993 | locus YPR163C, strain tif3, hits give low values 0.988 | locus YPR167C, strain met16, hits give low values 0.983 | strain wtn01, hits give low values 0.957
